Measurements published in PubChem BioAssay AID624202 (National Center for Advancing Translational Sciences (NCATS), 2012).
The whole screen tested about 380,000 compounds, of which about 4,000 (1.1%) were called active. Roughly 3% stayed inconclusive and do not appear here. Calls come from the whole dose curve; as a rule, active = well fitted activation curve with a large enough effect; inconclusive = small, poorly fitted or top-dose-only effect; inactive = no such curve, though single readings can be large or run the other way. The list comes from a sample in which actives are over-represented; it also holds similar structures and randomly drawn compounds. Where a call stands in place of a potency, no number is given.

assay: qHTS Assay to Identify Small Molecule Activators of BRCA1 Expression; settings: MCF7-BRCA1-FFLuc reporter, luminescence, 48 h; series mostly up to 46.1 µM; note: nearly all actives have a fitted effect of over 80% in size
Method in brief: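 Cells: MCF7-BRCA1-FFLuc, 2000/well. Exposure: 48 h, 37 °C, 5% CO2. Read: luminescence, 15 min post-substrate. Controls: genistein 10 microM (maximal activation), DMSO (neutral).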
Potency is the fitted concentration of half-maximal effect.

SMILES | Potency
O=C(COC(=O)C1CC2C=CC1C2)Nc1ccccc1 (stereo not drawn) | inactive
CCC(CC)c1nnc(NC(=O)C2CCN(C(=O)c3ccco3)CC2)s1 | inactive
COc1ccc(-c2nnc(SCC(=O)Nc3ccccc3C)o2)cc1OC | inactive
CCc1ccc(CNCc2c(C(=O)O)n(Cc3ccc(F)cc3Cl)c3cc(OC)ccc23)cc1 | inactive
Cc1cc(C(=O)COc2ccc(Br)cc2F)c(C)n1C1CC1 | inactive
CCc1ccc(NC(=O)Cn2ncn3c(cc4ccccc43)c2=O)cc1 | inactive
O=CN1CCN(C(=O)c2ccc3c(c2)OCO3)CC1 | inactive
CCOc1ccc(C(=O)CCN2CCOCC2)cc1 | inactive
Cc1ccccc1-c1nc(CS(=O)(=O)CC(=O)Nc2cc(Cl)cc(Cl)c2)c(C)o1 | inactive
CCc1nnc(NC(=O)/C=C/c2ccc(C)o2)s1 | 11.2 µM (active)
COc1ccc(OCc2cc(C(=O)N3CCCC3)no2)c2ccccc12 | inactive
CCN1C(=O)/C(=C2\SC(N3CCCCC3)=NC2=O)c2ccccc21 | 10 µM (active)
COC(=O)C1C(=O)c2c([nH]c(C(=O)OCCSC)c2C)CC1C (stereo not drawn) | 28.2 µM (active)
O=C(C=CC(=O)Nc1ccc(F)cc1F)Nc1ccc(F)cc1F | inactive
CNC(=O)c1nnc(Cc2ccc(Cl)cc2)o1 | inactive
OC(COc1ccc2ccccc2c1)Cn1cncn1 (stereo not drawn) | inactive
CCOC(=O)c1c(NC(=O)CSc2cn(CCNC(=O)c3cccc(C(F)(F)F)c3)c3ccccc23)sc2c1CCC2 | inactive
C=COC(=O)N1CCN(/[N+]([O-])=N/Oc2ccc([N+](=O)[O-])cc2[N+](=O)[O-])CC1 | inactive
C/C(=C\C(=O)c1cccnc1)Nc1ccc(C)c(C)c1 | 12.6 µM (active)
N/C(=N\OC(=O)CC1CCCCC1)c1ccccc1 | inactive
CCOc1ccc(CCNC(=O)CN(c2ccc(C)cc2)S(=O)(=O)N(C)C)cc1OCC | inactive
O=C(NC1CCCCC1)c1ccc2c(c1)N(Cc1ccc(Cl)cc1)C(=O)c1ccccc1S2=O (stereo not drawn) | inactive
COc1cc(OC)c(C(=O)Nc2ccc(N(C)C)cc2)cc1OC | 8.91 µM (active)

SMILES | Potency
Cc1ccc(C)c(N2CCN(C(=O)CCc3c(C)nc4c(c3C)c(=O)n(C)c(=O)n4C)CC2)c1 | inactive
CC(=O)C1=C(C)NC(=O)NC1c1ccc2c(c1)OCO2 (stereo not drawn) | inactive
COc1ccc(N(CC(=O)NCCc2ccc(Cl)cc2)S(=O)(=O)c2c(C)nn(C)c2C)cc1 | inactive
CCN(C(=O)CSc1nnc(-c2ccncc2)o1)c1ccccc1 | inactive
Cc1ccccc1-n1c(C)cc(/C=N/NC(=O)c2ccc(CN3CCOCC3)cc2)c1C | inactive
COCCN(C(=O)C(C)C)c1nnc(-c2ccc(C(C)(C)C)cc2)s1 | inactive
CCOC(=O)CC1(NC(=O)c2cc(COc3cncc(Cl)c3)on2)CCCCC1 | inactive
CCOc1ccc(OCC)c(NS(=O)(=O)c2ccc3[nH]c(=O)ccc3c2)c1 | inactive
C/C=C/NNC(=O)Cc1ccc(OC)cc1 | inactive
Cc1ccc(S(=O)(=O)N2CCN(c3nc(-n4cnc5ccccc54)nc4ccccc34)CC2)cc1 | inactive
Cc1cccc(NC(=O)Cc2ccc(Br)cc2)n1 | 8.91 µM (active)
O=[N+]([O-])c1c(NCCO)cc(Sc2nc3ccccc3s2)c2nonc12 | inactive
COc1ccc(Cn2c(C)c(C)c(C#N)c2NC(=O)Nc2ccc(F)cc2)cc1 | inactive
CCN(CC)S(=O)(=O)c1ccc2c(c1)nc(CN(C)C(=O)Nc1ccc(Cl)cc1)n2C | inactive
O=C(CC1Oc2ccccc2NC1=O)NCc1ccc(F)cc1 (stereo not drawn) | inactive
O=C(/C=C/c1cn(CC(O)CN2CCc3ccccc32)c2ccccc12)c1ccc(Br)cc1 (stereo not drawn) | inactive
CCOC(OCC)c1ccc(/C=C\c2nccc(N)n2)cc1 | 3.16 µM (active)
Cc1ccc(-n2c(C)cc(/C=C(\C#N)C(=O)NCC3CCCO3)c2C)cc1 (stereo not drawn) | 2.51 µM (active)
O=C(NCc1ccccc1)C1CCN(S(=O)(=O)c2ccc3[nH]c(=O)ccc3c2)CC1 | inactive
CCOC(=O)c1c(C)[nH]c(C)c1S(=O)(=O)N1CCCC(C(=O)NCc2ccccc2Cl)C1 (stereo not drawn) | inactive
COc1ccc2c(c1)c(=O)c(S(=O)(=O)c1ccc(F)cc1)cn2CC(=O)Nc1ccc(C)cc1C | inactive
COc1ccccc1CNS(=O)(=O)c1cc(Br)cc2c1N(C(C)=O)C(C)C2 (stereo not drawn) | inactive
S=C(Nc1ccc2c(c1)OCO2)N1CCCC1 | inactive

SMILES | Potency
Cc1ccc(-c2nc3ccccn3c2Nc2ccc(F)cc2)o1 | inactive
CCN(C(=O)c1sc2cc(OC)ccc2c1Cl)c1ccccc1 | inactive
Brc1nc2ncnc(NCc3ccco3)c2[nH]1 | inactive
CCOC(=O)N1CCN(S(=O)(=O)c2ccc(C(=O)Nc3ccc(F)cc3F)cc2)CC1 | inactive
CC(C)(C)C1CCC(C(=O)NCC(c2cccs2)N2CCOCC2)CC1 (stereo not drawn) | inactive
O=C(O)c1cccnc1NC1CCCC1 | inactive
OC(Cc1ccc2ccccc2n1)c1ccc(Cl)c(Cl)c1 (stereo not drawn) | inactive
O=C(CN1CCCCCC1)Nc1ccc(Br)cc1Br | 5.62 µM (active)
CC1(C)CCc2cc(S(=O)(=O)N3CCN(c4nc(-c5cccs5)nc5ccccc45)CC3)ccc2O1 | inactive
Fc1ccc(COc2ccc(-c3nnco3)cc2)cc1 | 11.2 µM (active)
Cc1cccc(C)c1NC(=O)CNC(=O)Cc1ccc(Br)cc1 | inactive
CCN(CC)S(=O)(=O)c1ccc(-c2cn3ccc(C)cc3n2)cc1 | 3.55 µM (active)
CC1=Nc2cc(C(=O)N3CCC(C)CC3)ccc2Sc2ccc(Cl)cc21 | inactive
COc1ccc(C2=Nc3cc(C)ccc3OC2)cc1 | 11.2 µM (active)
C/C(=N/NC(=S)Nc1ccccc1)c1ccc2c(c1)OCO2 | inactive
CCCCSc1nnc(-c2ccc(C)cc2)o1 | 1.78 µM (active)
COc1ccc(NCCc2ccccn2)cc1 | 12.6 µM (active)
COc1cc(C(=O)Nc2ccc(OCc3cc(=O)n4cc(C)sc4n3)cc2)cc(OC)c1OC | inactive
C/C(N)=C(/C#N)C(=O)COC(=O)c1cc(-c2cccc(Br)c2)nc2ccccc12 | inactive
CCOc1n[nH]c(-c2ccccc2)n1 | inactive
Cc1ccccc1CN1CCC(CNC(=O)c2c(C)oc3ncnc(N4CCCCC4)c23)CC1 | inactive
Cn1c(=O)c2c(nc(NCCc3ccccc3)n2Cc2ccccc2Br)n(C)c1=O | inactive
